# In article PMC8769072, “Proteome‐scale mapping of binding sites in the unstructured regions of the human proteome” (Molecular Systems Biology, 2022):
# B1: ARAP2, Q8WZ64 (peptide)
# chain: SGSVQTSSPPQLETVR
# B2: HIPK2, Q9H2X6 (peptide)
# chain: AASTSVTAGWGDVASS
# B3: ABHD12, Q8N2K0 (peptide)
# chain: VALEHERAAAAGSSSS
# B4: NXF1, Q9UBU9 (peptide)
# chain: AMPAPTPSSSPVPTLS
# B5: SYNE2, Q8WXH0 (peptide)
# chain: DRASSSSGTIVQEAYG
# B6: BSN, Q9UPA5 (peptide)
# chain: DASSQTRMVHASASTS
# B7: SALL1, Q9NSC2 (peptide)
# chain: SGMVTNSVPTASSSVL
# B8: SAMD4A, Q9UPU9 (peptide)
# chain: SSVPTTINTIGTSTST
# B9: MARK1, Q9P0L2 (peptide)
# chain: MSVSSISSAGSSVASA
# B10: ARNTL2, Q8WYA1 (peptide)
# chain: SAMSVPGMSTGTVLGA
# B11: GRM1, Q13255 (peptide)
# chain: ASGSSVPSSPVSESVL
# B12: ESR1, P03372 (peptide)
# chain: QSHLATAGSTSSHSLQ
# B13: MAGEE1, Q9HCI5 (peptide)
# chain: AYEGPSTSVVPTPDEG
# B14: SS18, Q15532 (peptide)
# chain: MPSSSHGSMGGYNHSV
# B15: PHC3, Q8NDX5 (peptide)
# chain: MDTEPNPGTSSVSTTT
# B16: GPR179, Q6PRD1 (peptide)
# chain: SLQNQQNAHTSRMLQV
# B17: PRDM2, Q13029 (peptide)
# chain: SSSSPSPPPLSAISSV
# B18: WBP1, Q96G27 (peptide)
# chain: PLTASSEQTAASSSSS
# B19: SPTBN4, Q9H254 (peptide)
# chain: EHAEIARWGQTLPTTS
# B20: KAT6A, Q92794 (peptide)
# chain: DVPSVSDHSQQVVDSG
# B21: AHNAK2, Q8IVF2 (peptide)
# chain: VSAPGRSIEASVDVPA
# B22: KIAA0408, Q6ZU52 (peptide)
# chain: HVSNDASSSVAESSSP
# B23: TTLL5, Q6EMB2 (peptide)
# chain: MPIVMARDLEETASSS
# B24: POM121, Q96HA1 (peptide)
# chain: SFGINVATPGSSTTTG
# B25: ZFP36, P26651 (peptide)
# chain: LAGPSLSSSSFSPSSS
# B26: MAP3K1, Q13233 (peptide)
# chain: GPSSSTTTTTTTTEQP
# B27: MEX3B, Q6ZN04 (peptide)
# chain: SASSSASSSASSSSVV
# B28: SP4, Q02446 (peptide)
# chain: STMPESPSSSTTATTT
# B29: KLF12, Q9Y4X4 (peptide)
# chain: TVITSVSSASSSSTVL
# B30: SAP130, Q9H0E3 (peptide)
# chain: TVPSHSSHATAVTTSN
# B31: EPHA2, P29317 (peptide)
# chain: LPSTSGSEGVPFRTVS
# Biological target: USP7 53-206, Q93009
# Sequence (Q93009 53-206): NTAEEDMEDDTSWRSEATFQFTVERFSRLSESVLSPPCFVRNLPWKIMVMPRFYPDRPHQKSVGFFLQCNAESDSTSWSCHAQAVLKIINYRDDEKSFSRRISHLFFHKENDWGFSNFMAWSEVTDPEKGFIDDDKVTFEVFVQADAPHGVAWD
row,Binder,selected by phage display
1,B1,confidence 2 (active)
2,B2,confidence 2 (active)
3,B3,confidence 3 (active)
4,B4,confidence 2 (active)
5,B5,confidence 2 (active)
6,B6,confidence 3 (active)
7,B7,confidence 4 (active)
8,B8,confidence 2 (active)
9,B9,confidence 3 (active)
10,B10,confidence 2 (active)
11,B11,confidence 4 (active)
12,B12,confidence 3 (active)
13,B13,confidence 4 (active)
14,B14,confidence 2 (active)
15,B15,confidence 2 (active)
16,B16,confidence 2 (active)

row,Binder,selected by phage display
1,B17,confidence 2 (active)
2,B18,confidence 2 (active)
3,B19,confidence 2 (active)
4,B20,confidence 3 (active)
5,B21,confidence 2 (active)
6,B22,confidence 3 (active)
7,B23,confidence 3 (active)
8,B24,confidence 3 (active)
9,B25,confidence 2 (active)
10,B26,confidence 3 (active)
11,B27,confidence 4 (active)
12,B28,confidence 3 (active)
13,B29,confidence 4 (active)
14,B30,confidence 4 (active)
15,B31,confidence 2 (active)
